# Bioassay records deposited in PubChem BioAssay by several laboratories.
# The list is not random: actives were taken first. Their share in the collection is about 1.4%.
# MsrA inh: inhibits bovine methionine sulfoxide reductase A; purified bovine MsrA, absorbance read-out; inhibition, % at 15.5 µM; 0.75% of 360,000 active; AID 651718; in the data active = inhibition above about 4.5%
# pCIP destab: compounds decreasing mouse p/CIP protein stability; Q05BA5; F442A p/CIP-EGFP cells, EGFP fluorescence, 16 h; decrease of EGFP signal, % at 10 µM; 0.01% of 290,000 active; AID 1984;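 active = EGFP signal decrease of at least 30% at 10 µM or well 3 SD below plate mean, unless failing retest; inactive = the rest, including hits failing retest or dose response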
# 14-3-3 Bad PPI: disrupts binding of bovine 14-3-3 zeta to phospho-Bad peptide; TR-FRET 14-3-3zeta/Dy647-pBad peptide displacement, 1 h; inhibition, % at 21.7 µM; 0.71% of 220,000 active; AID 781;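 active = inhibition above about 70%, limit read from the data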
# Target sequence (P63103 whole entry, looked up): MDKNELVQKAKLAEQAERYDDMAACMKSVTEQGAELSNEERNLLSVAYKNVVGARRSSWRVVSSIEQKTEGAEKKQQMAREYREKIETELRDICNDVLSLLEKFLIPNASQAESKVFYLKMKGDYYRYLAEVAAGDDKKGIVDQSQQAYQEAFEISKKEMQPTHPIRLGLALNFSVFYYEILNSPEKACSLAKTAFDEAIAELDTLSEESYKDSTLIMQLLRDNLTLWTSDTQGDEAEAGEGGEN
# MsrA act: activators of bovine methionine sulfoxide reductase A | purified bovine MsrA, absorbance read-out | activation, % at 10.6 µM | 0.3% of 360,000 active | AID 602163; in the data active = activation above about 7.5%
# MsrA act confirm: confirmation of bovine methionine sulfoxide reductase A activators. shares compounds with MsrA act. activation, % at 10.6 µM. 12% of 1,000 active. purified bovine MsrA, absorbance read-out; in the data active = activation above about 4%;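 also: enzyme coupled to thioredoxin and thioredoxin reductase with NADPH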
# Numbers stand for hits; i = inactive; nt = no result shown; ! = not active in a repeat.
SMILES,MsrA inh,pCIP destab,14-3-3 Bad PPI,MsrA act,MsrA act confirm
C/C(=N\Nc1nc(C)cc(C)n1)c1ccc(C)o1,i,i,i,i,nt
COc1cc(-c2csc(C)n2)ccc1O,i,i,i,i,nt
CC(C)CCN1CC(C(=O)NC(C)C)CC1=O (stereo not drawn),i,i,i,11,i
C=CCOc1ccc(Oc2cc(C)nc(SC)n2)nn1,i,i,i,13,i
Cn1cc(/C=C/C(=O)c2ccccc2)c2ccccc21,i,i,91,9.1,i
C/C(=C\C(=O)O)C(=O)Nc1nccs1,i,i,i,i,nt
CC1CCCC(C)N1C(=O)COC(=O)c1ccc(Br)o1 (stereo not drawn),i,nt,nt,i,nt
Cn1c2c(sc1=O)CCC2,i,nt,nt,i,nt
CCCN1CCCCC(NC(=O)c2ccccc2OC)C1=O (stereo not drawn),i,nt,nt,nt,nt
CCc1nc2ccc(C(=O)NCc3ccccc3OC)cn2c1N(C)Cc1ccc(OC)cc1,i,nt,nt,i,nt
COc1ccc(-c2cc(-c3ccccc3)nc(N3CCCC3)n2)cc1OC,i,i,i,8.0,i
O=C1NCCN(Cc2ccc(Cl)c(F)c2)C1CC(=O)N1CCCCO1 (stereo not drawn),i,i,i,8.6,i
COc1ccccc1CNC(=O)C(=O)NCC1CCCO1 (stereo not drawn),i,i,i,i,nt
Cn1c(O)c(N=NC(=O)c2cc(-c3cccs3)nc3ccccc23)c2ccccc21,i,i,i,i,nt
Cc1c(NC(=O)Cn2[nH]c(=O)c3ccccc3c2=O)c(=O)n(-c2ccccc2)n1C,i,i,i,23,i
O=c1[nH]cccc1-c1nc2ccccc2n1Cc1ccc(F)cc1,i,i,nt,15,i
COCCCNC(=O)c1ccccc1-c1cc(C)no1,i,i,i,i,nt
CC(C)NS(=O)(=O)c1ccc(NC(=O)C(C)Oc2ccc(C(=O)c3ccccc3)cc2)cc1 (stereo not drawn),i,i,i,8.5,i
COC(=O)c1cc(S(=O)(=O)NCC2CCN(C(=O)C(=O)c3cc4ccccc4o3)CC2)cs1,i,nt,nt,nt,nt
CCOC(=O)C1CCCN(CCCc2ccccc2)C1 (stereo not drawn),i,i,i,14!,i
Cc1cc(C)nc(N/N=C/c2cccc([N+](=O)[O-])c2)n1,i,i,i,10,i
COc1ccc(CNC(=O)[C@@H](Cc2ccccc2)NC(=O)[C@H]2O[C@@H](n3cnc4c(=O)[nH]c(N)nc43)[C@H](O)[C@@H]2O)cc1,i,nt,nt,nt,nt
N#Cc1ccc2sn(-c3ccccc3)c(=O)c2c1,i,nt,nt,12,8.9
CCn1c(-c2ccc(C)cc2)n[nH]c1=S,i,i,i,i,nt
CCOC(=O)N(C)c1c(CC)nc2c(OCc3cccc(Cl)c3)cccn12,i,nt,nt,9.2,i
SMILES,MsrA inh,pCIP destab,14-3-3 Bad PPI,MsrA act,MsrA act confirm
CC(=O)c1nccs1,nt,nt,nt,16,i
O=C1C=C(c2c(O)ccc3ccccc23)c2ccccc2C1=O,i,nt,nt,21,12
CCN(CC)c1ccc(NC2=C(Cl)C(=O)c3ccccc3C2=O)cc1,nt,i,i,i,nt
C[C@H]1CN(c2ccc(N3CCN(C(=O)OC(C)(C)C)C[C@@H]3C)cc2C#N)CCN1Cc1ccccc1,i,nt,nt,nt,nt
O=C(COc1ccccc1)N[C@@H]1c2ccccc2CC[C@@H]1O,i,nt,nt,i,nt
COC(=O)c1cc2c(c3c4cc(C)ccc4n(S(=O)(=O)c4ccc(OC)cc4)c13)C(=O)N(C)C2,i,nt,nt,nt,nt
N#CC(c1nc2ccccc2nc1N1CCCC1)S(=O)(=O)c1cccs1 (stereo not drawn),i,i,i,10.0,i
C(=N\Nc1nc2ccccc2s1)/c1cccs1,i,i,i,i,nt
Cc1cccc2cc3cccc(C)c3nc12,i,i,i,8.9,i
C=CCn1c(COc2ccc(Cl)cc2)nnc1SCC(=O)NCC(=O)OCC,i,i,i,8.2,i
COC(=O)C1=C(C)N(C)C(=NCc2cc(OC)c(OC)c(OC)c2)NC1c1ccc(Cl)cc1 (stereo not drawn),i,nt,nt,nt,nt
N#C/C(=C\c1cccc(O)c1)C(=O)N1CCCCC1,i,i,nt,i,nt
CC1=C(C(=O)OCC(Br)(Br)Br)C(c2cccc([N+](=O)[O-])c2)NC(=O)N1CCCC(=O)O (stereo not drawn),i,nt,nt,i,nt
CCc1noc(C)c1C(=O)N1CCN(S(=O)(=O)c2cccs2)CC1,i,nt,nt,10.0,i
CC(C)C[C@@H]1O[C@H](CCc2ccccc2)Cc2[nH]c(=S)[nH]c(=O)c21,i,nt,nt,10,i
O=C1c2[nH]nc(-c3ccccc3)c2C(c2ccc(F)cc2)N1Cc1ccccc1 (stereo not drawn),i,nt,nt,nt,nt
C/C(N)=C(/C#N)C(=O)COC(=O)c1ccccc1C(=O)c1ccc(C)cc1,i,i,i,8.6,i
N#Cc1ccc2c(c1)nnn2-c1ccccc1,i,nt,nt,i,nt
Cc1ccc(-n2nnnc2CNC(=O)C2CC(=O)N(c3ccc(F)cc3)C2)cc1C (stereo not drawn),i,nt,nt,7.7,i
COc1cccc(-c2nc(N3CCC(C)CC3)c3ccccc3n2)c1O,i,i,i,8.2,i
O=C(NN=Cc1ccc(F)cc1)C1CC1,i,nt,nt,i,nt
COc1ccc(OCCOc2ccc(S(=O)(=O)N3CCCC3)cc2C(N)=O)cc1,i,nt,nt,i,nt
COC(=O)c1cc2c(c3c4cc(F)ccc4n(S(=O)(=O)c4cccc(C)c4)c13)C(=O)N(Cc1ccc(N(C)C)cc1)C2,i,nt,nt,nt,nt
CN(C)CCCNC(=O)c1ccc(-c2nc(-c3ccc(Cl)cc3)cs2)cc1,i,i,i,8.3,i
COc1ccc(OC)c(/C=N\NC(=O)c2ccc(-c3ccccc3)cc2)c1,i,i,nt,i,nt
SMILES,MsrA inh,pCIP destab,14-3-3 Bad PPI,MsrA act,MsrA act confirm
CC(CC(=O)N(C)CC(=O)Nc1ccc(N2CCOCC2)cc1)c1ccccc1 (stereo not drawn),i,nt,nt,i,nt
Cc1ccc(-n2cc(CCCCCCCCC(=O)O)nn2)cc1,i,i,nt,i,nt
O=C1C(Nc2ccc(O)cc2)=C/C(=N/S(=O)(=O)c2cccs2)c2ccccc21,49,nt,i,9.9,7.9
Cc1cc(C(F)(F)F)n2nc(C)c(-c3ccc(Cl)cc3)c2n1,i,i,i,16,i
COCCCNC(=O)C[C@H]1C[C@@]2(C(=O)OC)C(=C[C@H](C(C)(C)C)O[C@@H]2C)N(CCC2=CCCCC2)C1=O,i,nt,nt,nt,nt
COCC(=O)N(C)[C@H]1C[C@H]2c3[nH]c4ccccc4c3CCN2C(=O)[C@H]1[C@H](C)O,i,nt,nt,i,nt
Fc1ccccc1/C=N/n1c(COc2ccccc2)n[nH]c1=S,i,i,nt,9.9,i
NNC(=O)c1oc2nc(-c3ccco3)cc(-c3ccco3)c2c1N,i,i,i,8.2,i
CCCC(=O)NC1=C(Cl)C(=O)c2ccccc2C1=O,i,nt,nt,9.2,i
c1ccc2nc3c(nc2c1)CCCC3,i,i,nt,i,nt
Cc1ccc(C(=O)OCC(=O)NC2CCCCC2)cc1S(=O)(=O)N1CCCCC1,i,nt,nt,8.4,i
Cc1ccccc1-c1noc(CCC(=O)NCc2ccco2)n1,i,i,i,12,i
CC(C)CNc1ccc2c(c1)OC[C@H](C)NS2(=O)=O,i,nt,nt,nt,nt
CC(C)(C)OC(=O)NCc1ccc(CNC(=O)c2[nH]cnc2C(=O)NC2CCN(C(=O)OC(C)(C)C)CC2)cc1,nt,nt,nt,12,i
